PrPC surface inh – reduces human prion protein on the cell surface; P04156; cell surface PrPC, TR-FRET read-out; inhibition, % at 13.8 µM; actives 0.43% (n = 370,000); in the data active = inhibition above about 24%; note: 0% = median of the test wells and 100% = reference compound wells
BJeLR lethal – kills HRASV12-expressing BJeLR cells; BJeLR (HRASV12) viability, CellTiter-Glo ATP luminescence, 48 h; actives 0.17% (n = 300,000); inhibition, % (no concentration beside the values); in the data active = inhibition above about 50%
GDH-TPI counter-1 – counter-screen for M. tuberculosis FBA inhibitors: GDH-TPI coupled enzymes; GDH-TPI coupled enzyme counterscreen, NADH absorbance; AID 588335; actives 1.2% (n = 360,000); inhibition, % at 4.8 µM; in the data active = inhibition above about 30%;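 note: 0% = DMSO wells and 100% = wells lacking the enzyme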
Mtb FBA inh – inhibitors of M. tuberculosis fructose-bisphosphate aldolase. P9WQA3. purified M. tuberculosis FBA, fluorescence read-out. inhibition, % at 1 µM. actives 2.3% (n = 360,000);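 note: 0% = vehicle and 100% = reference inhibitor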
Target sequence (P9WQA3 whole entry, looked up): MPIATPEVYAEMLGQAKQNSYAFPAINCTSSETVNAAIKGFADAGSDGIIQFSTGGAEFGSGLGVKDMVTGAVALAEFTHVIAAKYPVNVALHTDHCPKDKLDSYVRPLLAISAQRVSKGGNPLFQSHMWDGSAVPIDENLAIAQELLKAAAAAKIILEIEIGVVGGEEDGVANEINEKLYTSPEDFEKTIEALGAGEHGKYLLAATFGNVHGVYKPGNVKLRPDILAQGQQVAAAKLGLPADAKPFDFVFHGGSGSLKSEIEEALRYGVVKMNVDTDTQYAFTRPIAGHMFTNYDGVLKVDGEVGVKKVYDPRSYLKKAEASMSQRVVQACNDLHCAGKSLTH
RecA intein inh – Mtb RecA intein splicing inhibition. P9WHJ3. cell-free RecA intein splicing, fluorescence. inhibition, % (test concentration not listed). actives 0.75% (n = 290,000); in the data active = inhibition above about 30%;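 note: 0% = vehicle wells and 100% = reference inhibitor control wells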
Mtb FBA inh conf – Mtb FBA inhibition, confirmed; AID 651616; shares compounds with Mtb FBA inh; purified M. tuberculosis FBA, fluorescence read-out; inhibition, % at 1 µM; actives 78% (n = 5,600);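 note: 0% = vehicle wells and 100% = reference inhibitor wells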
GDH-TPI counter-2 – GDH-TPI inhibition counter-screen for FBA inhibitors; shares compounds with Mtb FBA inh; GDH-TPI coupled enzyme counterscreen, fluorescence; inhibition, % at 1 µM; actives 81% (n = 5,600); in the data active = inhibition above about 10%
Numbers without * were called inactive; / = no result given; + = active, no number. Only some compounds are listed: those with a hit (about 4.2% of all), similar ones and a draw of the others. Cut-off read from the data, not from the text of the source, unless noted: active = inhibition above about 27%; inactive = the rest.

SMILES	PrPC surface inh	BJeLR lethal	GDH-TPI counter-1	Mtb FBA inh	RecA intein inh	Mtb FBA inh conf	GDH-TPI counter-2
Nc1c2c(nc3ccccc13)N(c1ccccc1)CC2	-24	-6	-3	14	-4	/	/
CCCCOc1ccc(C(=O)N/C(=C/C=C/c2ccccc2)C(=O)O)cc1	-9	2	22	-1	-61	/	/
CN(CC#Cc1ccccc1)C(N)=NC(=O)/C=C/c1cccc(C(F)(F)F)c1	1	/	/	/	/	/	/
CC1=CC2=NC(=O)CC(C)(C(=O)N(CC(=O)NC3CCCC3)Cc3ccccc3)N2C=C1 (stereo not given)	-1	-3	8	69*	-3	9	4
COC(=O)[C@]12C[C@H](CC(=O)N3CCSCC3)C(=O)N(CCc3ccc(OC)c(OC)c3)C1=C[C@H](COCc1ccccc1)O[C@@H]2C	-10	/	/	/	/	/	/
CC(C)Cn1cc(C(=O)NCCCN2CCC(C)CC2)c2c3ccccc3n(C)c2c1=O	-2	-7	4	10	/	/	/
O=C(O)C(=O)/C(=C\c1cccc(Cl)c1)c1ccc2ccccc2n1	-2	4	13	79*	-5	+	+
COCCn1cc(C(=O)N2CCCC(C)C2)c2c3ccccc3n(C)c2c1=O (stereo not given)	-4	-5	15	45*	2	0	-5
CSCCCNC(=O)C1CCN(S(=O)(=O)c2ccc3[nH]c(=O)oc3c2)CC1	-5	/	/	/	/	/	/
COc1ccc2cc3cc(C(=O)N4CCN(Cc5ccc6c(c5)OCO6)CC4)oc3nc2c1	-11	-1	46*	59*	0	+	+
Cc1ccccc1NC(=O)Cn1nnc(-c2ccncc2)n1	-3	/	/	/	/	/	/
O=C(Nc1ccc(-c2nc3ncccc3o2)cc1)c1ccco1	-1	-9	45*	27*	0	58*	50*
COc1ccccc1Cc1c(-c2ccc(OC)c(OC)c2)nc2ccc(C)cn12	-6	/	/	45*	/	119*	94*
COC(=O)[C@H](C(C)C)N1CCc2nnn(Cc3ccccc3)c2-c2cc(F)ccc2S1(=O)=O	8	/	/	/	/	/	/
CCCc1[nH]n(-c2nc3ccccc3s2)c(=O)c1C=NCCCOC	1	-16	22	-3	0	/	/
Oc1[nH]c2ccccc2c1C1=NCCCC1	4	8	27	0	-4	/	/
CCOC(=O)c1[nH]c2ccc(OCC)cc2c1NC(=O)CN1CCC2(CC1)OCCO2	3	4	16	69*	0	+	+
Cn1c(=O)cc(OCC(=O)N2CCN(c3ccccc3Cl)CC2)c2ccccc21	-3	/	/	/	/	/	/
C=CCNC(=O)c1cc2c(=O)n3cccc(C)c3nc2s1	1	3	18	93*	-36	165*	133*
Cc1sc(-c2cccnc2)nc1OC(=O)C1CC1	0	-3	7	28*	-3	+	+
O=C(O)c1cccc(NS(=O)(=O)c2ccc3c(c2)C(=O)c2ccccc2C3=O)c1	-24	-10	16	6	27	/	/
CCCCNC(=O)C[C@H]1C(=O)N(CCCOC)C2=CCCCC[C@]21C(=O)OC	3	/	/	/	/	/	/
CCCCN(CC)CCNC(=S)Nc1ccc2nc(N3CCN(C)CC3)cc(C)c2c1	-21	14	1	4	-5	/	/
Cc1cc(-c2ccccc2)c2nncn2n1	-22	7	-3	45*	-3	+	+
Cc1oc(-c2cccs2)nc1CSCC(=O)N1CCC2(CC1)OCCO2	10	7	-6	28*	/	164*	144*
SMILES	PrPC surface inh	BJeLR lethal	GDH-TPI counter-1	Mtb FBA inh	RecA intein inh	Mtb FBA inh conf	GDH-TPI counter-2
O=C(c1ccco1)N1CCN(C(=O)c2cccn3c(=O)c4c5c(sc4nc23)CCCC5)CC1	-6	/	28	34*	/	189*	145*
CC(C)NC(=O)N(C)C[C@@H]1OCc2cn(nn2)CCCC(=O)N([C@@H](C)CO)C[C@H]1C	1	/	/	/	/	/	/
O=c1cc(-c2ccccc2)nc2cc(-c3ccc(F)cc3)[nH]n12	2	4	3	44*	1	0	-3
C[C@H]1CN([C@@H](C)CO)C(=O)CCCn2cc(nn2)CO[C@@H]1CN(C)C(=O)c1ccc2ccn(C)c2c1	-11	/	/	/	/	/	/
c1ccc(CNc2nc(Oc3ccncc3)c3sccc3n2)cc1	-7	/	2	39*	/	+	+
C=CCNC(=S)N/N=C/c1ccc(C)c([N+](=O)[O-])c1	-8	/	20	-2	/	/	/
O=C(NCC1CCN(C(=O)C(=O)c2cccs2)CC1)c1ccc2ccccc2c1	4	/	/	/	/	/	/
Cc1sc2ncnc(N/N=C/c3cccc(O)c3)c2c1C	-7	4	23	-2	-1	/	/
O=C(c1cc2c(=O)n3ccccc3nc2s1)N1CCOCC1	-10	15	25	79*	-9	+	+
Cn1c(=O)c2c(nc(SCCN3CCCCC3)n2Cc2ccc(Cl)cc2)n(C)c1=O	-4	1	-3	44*	3	80*	68*
COCC#Cc1ccc(CC[C@H]2O[C@H]3CC[C@H](CO)O[C@H]3C[C@H]2n2cc(C(C)(C)O)nn2)cc1	0	/	/	/	/	/	/
O=c1oc2ccccc2cc1-c1csc(NN=C2CCCCC2)n1	-6	5	16	13	-3	/	/
O=C(c1cc(C2CC2)nc2ccccc12)N1N=C(C(F)F)CC1(O)C(F)F (stereo not given)	-4	0	-7	-2	8	/	/
CCOc1ccc(Oc2c(C)oc3cc(O)ccc3c2=O)cc1	-9	-1	9	44*	-3	+	160*
COc1cccc(N2C(=O)NC(=O)/C(=C/c3ccc4c5c(cccc35)CC4)C2=O)c1	-3	1	/	/	-4	/	/
Cc1nc(C(=O)O)cc2c1[nH]c1ccccc12	-1	6	15	85*	-13	+	+
Cn1cccc1[C@]1(O)C(=O)Nc2ccc(F)cc21	-2	/	/	/	/	/	/
CCn1c(=O)c2cc(C(=O)NCCOC)sc2c2ccccc21	2	3	21	51*	-1	57*	43*
O=C1CC(c2ccccc2)n2nc(N3C(=O)c4ccccc4C3=O)nc2N1 (stereo not given)	-5	-4	0	1	2	/	/
C[C@]12c3[nH]c4cc(-c5ccco5)ccc4c3CCN1C(=O)[C@@H](CC(=O)NCCCn1ccnc1)C[C@@H]2C(=O)N1CCCCC1	-8	/	10	26	/	/	/
Cn1nc(C(C)(C)C)cc1C(=O)NCC1CCN(C(=O)C(=O)c2cc3ccccc3o2)CC1	0	/	/	/	/	/	/
CCCc1cc(=O)oc2cc(C)cc(OCC(=O)NC3CCN(Cc4ccccc4)CC3)c12	-5	-2	6	23	-2	/	/
Cc1ccc2c(c1)-c1c(cnn1CC(=O)NCCc1ccc(Cl)cc1)CO2	-3	/	/	/	/	/	/
